The whole screen tested about 69,000 compounds, of which about 1,000 (1.4%) showed an effect of 50% or more. The sample holds strong results, similar compounds and a random draw of the others, so the mix is not that of the screen.
Tested on: Leishmania donovani
Assay: Leishmania intramacrophage assay
Type: functional, organism-based
Parameters: scale not given: in the data most compounds retested in dose-response had high values

Structure (SMILES): CC(=O)NCCN1CCC(c2cccs2)CC1
- Percent Effect (30 µM, 30.03 µM): 14.89%

Structure (SMILES): COCC(=O)NC1CC2(CCN(Cc3ccco3)CC2)c2ccccc21.O=C(O)C(F)(F)F (centres undefined)
- Percent Effect (30 µM, 30.03 µM): -18.66%

Structure (SMILES): CCOCC1CCN(C(=O)Nc2ccc(-c3csnn3)cc2)C1 (centres undefined)
- Percent Effect (30.3 µM, […]): -4.056%

Structure (SMILES): CCCC(=O)NC1CCN(c2ccccc2S(=O)(=O)CC)CC1
- Percent Effect (30 µM): -8.378%

Structure (SMILES): Cc1ccc(C)c(N2CCN(CC3(O)CCNC3)CC2)c1 (centres undefined)
- Percent Effect (30.3 µM, […]): 98.99%

Structure (SMILES): Cc1ccccc1N1CCCN(CC2(O)CCCNC2)CC1 (centres undefined)
- Percent Effect (30.3 µM, […]): 97.82%

Structure (SMILES): CCOc1ccccc1N1CCN(CC2(O)CCCNC2)CC1 (centres undefined)
- Percent Effect (30.3 µM, […]): 12.99%

Structure (SMILES): Cc1ccc(NCC2(O)CCNCC2)cc1C
- Percent Effect (30.3 µM, […]): -19.76%

Structure (SMILES): Cc1ccc(C2(CN3CCN(c4ncccn4)CC3)CCNCC2)nc1
- Percent Effect (30.3 µM, […]): -2.357%

Structure (SMILES): CSCC(=O)N1CCCN(c2ccccc2C)CC1
- Percent Effect (30 µM, 30.03 µM): 12.81%

Structure (SMILES): OC(CNCCc1nnc2ccccn12)c1ccc2c(c1)OCO2 (centres undefined)
- Percent Effect (30.3 µM, […]): 14.08%

Structure (SMILES): CCn1c(CN2CCCC2)nnc1C1CCN(Cc2ccc(C)o2)CC1
- Percent Effect (30 µM, 30.03 µM): 43.06%

Structure (SMILES): CC[C@@]1(O)CCN(C(=O)CCSCc2ccc(F)cc2)C[C@H]1O
- Percent Effect (30.3 µM, […]): -8.433%

Structure (SMILES): CCc1cnc(CN(C)C2CCN(CC3CCC3)C2)o1 (centres undefined)
- Percent Effect (30.3 µM, […]): 50.08%

Structure (SMILES): CCc1cnc(CN(C)C2CCN(CC3CCOCC3)C2)o1 (centres undefined)
- Percent Effect (30.3 µM, […]): 46.35%

Structure (SMILES): CCc1cnc(CN(C)C2CCN(CC3CCN(C(C)=O)CC3)C2)o1 (centres undefined)
- Percent Effect (30.3 µM, […]): 21.9%

Structure (SMILES): CC1(C)CN(Cc2csc(CS(C)(=O)=O)n2)Cc2ccccc21
- Percent Effect (30.3 µM, […]): -3.043%

Structure (SMILES): Cc1cccc(N2CCN(CCNC(=O)c3ccnn3C)CC2)c1
- Percent Effect (30 µM, 30.03 µM): 32.04%

Structure (SMILES): Fc1ccccc1C(CNc1ccncn1)N1CCCC1 (centres undefined)
- Percent Effect (30.3 µM, […]): 13.69%

Structure (SMILES): Fc1ccc(C(CNc2ccncn2)N2CCCCC2)cc1 (centres undefined)
- Percent Effect (30.3 µM, […]): 33.33%

Structure (SMILES): Fc1ccc(C(CNc2ccncn2)N2CCCC2)cc1 (centres undefined)
- Percent Effect (30.3 µM, […]): 64.07%

Structure (SMILES): O=C(CCN1CCCCO1)NCc1cn2c(n1)SCC2
- Percent Effect (30.3 µM, […]): -7.597%

Structure (SMILES): CC(CNC(=O)c1cnc[nH]1)Oc1ccc(Cl)cc1 (centres undefined)
- Percent Effect (30.3 µM, […]): -8.982%

Structure (SMILES): CS(=O)(=O)Cc1nc(CNc2ccc(F)c(F)c2)cs1
- Percent Effect (30.3 µM, […]): -2.721%

Structure (SMILES): Cc1cc(C)n(CCCn2cncc2-c2ccc3c(c2)CC(C)N3C)n1.Cl (centres undefined)
- Percent Effect (30.3 µM, […]): 2.187%

Structure (SMILES): Cc1nonc1OCCNC(=O)COc1ccc(Cl)cc1Cl
- Percent Effect (30.3 µM, […]): 19.12%

Structure (SMILES): Cc1noc(Cl)c1CC(=O)NCCOc1ccc(F)cc1F
- Percent Effect (30.3 µM, […]): 8.93%

Structure (SMILES): Cc1nonc1OCCNC(=O)COc1ccc(F)cc1F
- Percent Effect (30.3 µM, […]): 56.45%

Structure (SMILES): O=C(c1ccc(COc2ccc(Cl)cc2)o1)N1N=CCC1(O)C(F)(F)F (centres undefined)
- Percent Effect (30.3 µM, […]): -74.85%

Structure (SMILES): CCSCCC(C)N(C)C(=O)c1ccc(C)o1 (centres undefined)
- Percent Effect (30.3 µM, […]): 26.69%

Structure (SMILES): Cn1ccnc1CN1CCc2c(COCC3CC3)nn(C)c2C1
- Percent Effect (30.3 µM, […]): 17.02%

Structure (SMILES): Cc1cc(CN2CC[C@@H]3[C@@H](CCC(=O)N3CCc3c[nH]cn3)C2)oc1C
- Percent Effect (30.3 µM, […]): 21.24%

Structure (SMILES): O=C(c1nnn(-c2ccccc2Cl)c1-c1ccccn1)N1CCSCC1
- Percent Effect (30.3 µM, […]): 1.038%

Structure (SMILES): CCC(=O)NCC(=O)NC(C)c1sc(-c2ccccc2F)nc1C (centres undefined)
- Percent Effect (30.3 µM, […]): 52.49%

Structure (SMILES): CC(=O)NCCC(=O)NC(C)c1sc(-c2ccccc2F)nc1C (centres undefined)
- Percent Effect (30.3 µM, […]): -1.241%

Structure (SMILES): COCC(=O)NC(C)c1sc(-c2ccccc2F)nc1C (centres undefined)
- Percent Effect (30.3 µM, […]): 18.86%

Structure (SMILES): CC(CNC(=O)Nc1cn[nH]c1)N1CCCC1 (centres undefined)
- Percent Effect (30 µM): 4.879%

Structure (SMILES): CC(=O)N(C)c1nc(CN2CCN(Cc3nccn3C)CC2)cs1
- Percent Effect (30.3 µM, […]): 5.012%

Structure (SMILES): CN1CCCC2(CCN(S(=O)(=O)c3c(Cl)nc4sccn34)C2)C1=O (centres undefined)
- Percent Effect (30.3 µM, […]): 41%

Structure (SMILES): O=S(=O)(c1c(Cl)nc2sccn12)N1CCCC2(CCNC2)C1 (centres undefined)
- Percent Effect (30.3 µM, […]): 49.51%

Structure (SMILES): O=S(=O)(c1c(Cl)nc2sccn12)N1CCC2(CCNCC2)C1
- Percent Effect (30.3 µM, […]): 51.47%

Structure (SMILES): CSCCc1n[nH]c2c1CN(S(=O)(=O)c1c(C)nn(C)c1C)CC2
- Percent Effect (30.3 µM, […]): -0.401%

Structure (SMILES): CCCSc1ccccc1NC(=O)N1CCN(C(=O)c2ccc[nH]2)CC1
- Percent Effect (30.3 µM, […]): 22.55%

Structure (SMILES): c1ccc(-c2nc3c(c(NCc4nnc5n4CCC5)n2)CCNC3)cc1
- Percent Effect (30.3 µM, […]): 11%

Structure (SMILES): c1coc(-c2nc3c(c(NCc4n[nH]c5c4CCC5)n2)CCNCC3)c1
- Percent Effect (30.3 µM, […]): 1.11%

Structure (SMILES): c1ccc(-c2nc3c(c(NCc4n[nH]c5c4CCC5)n2)CCNC3)cc1
- Percent Effect (30.3 µM, […]): 100.2%

Structure (SMILES): Cc1ncsc1CN1CC(C)(C2CC2)CC1=O (centres undefined)
- Percent Effect (30.3 µM, […]): -1.864%

Structure (SMILES): CC(=O)N1CCC(C)(c2cc(C(=O)NCC(C)(C)C)nc(C)n2)CC1
- Percent Effect (30.3 µM, […]): -26.7%

Structure (SMILES): Cc1n[nH]c2ncc(CNC3CCN(Cc4ccccn4)CC3)cc12.Cl
- Percent Effect (30.3 µM, […]): 23.69%

Structure (SMILES): Cc1cc(NC2CCN(Cc3ccccn3)CC2)n2nc(C)c(C)c2n1
- Percent Effect (30.3 µM, […]): 27.06%

Structure (SMILES): Cc1[nH]c2ccc(CNC3CCN(Cc4ccccn4)CC3)cc2c1C
- Percent Effect (30.3 µM, […]): 65.08%

Structure (SMILES): Cc1cc2nc(O)c(O)nc2cc1S(=O)(=O)NC1CC1
- Percent Effect (30.3 µM, […]): 53.32%

Structure (SMILES): Cc1cc2[nH]c(=O)c(=O)[nH]c2cc1S(=O)(=O)NC1CCCCC1
- Percent Effect (30.3 µM, […]): 4.835%

Structure (SMILES): Cc1cc2[nH]c(=O)c(=O)[nH]c2cc1S(=O)(=O)NC1CCC(C)CC1 (centres undefined)
- Percent Effect (30.3 µM, […]): 6.826%
